These results are taken from PubChem BioAssay (Tox21).

Test [1] addresses Acetylcholinesterase (Homo sapiens) (UniProt P22303). As to the kind of experiment: Acetylcholinesterase (AChE) small molecule antagonists: colormetric cell-based qHTS assay (AID 1347395). Further: nearly all actives have a fitted effect of over 30% in size. Further: potency means the concentration at half of the fitted maximal effect. In a few lines: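 Neuroblastoma line SH-SY5Y supplied the enzyme; cells were preincubated with compound for 30 min at 37 C and 5% CO2. Acetylthiocholine with DTNB was then added for 90 min at 37 C, and thiocholine was measured by colour.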

For test [2] the target is unchanged. As to the kind of experiment: Acetylcholinesterase (AChE) small molecule antagonists: enzyme-based qHTS assay (AID 1347397). Further: nearly all actives have a fitted effect of over 55% in size. Further: potency means the concentration at half of the fitted maximal effect. Conditions: Potency: AChE enzyme activity inhibition; outcome: AChE enzyme activity inhibition. In a few lines:
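Colorimetric DTNB read-out of thiocholine released from acetylthiocholine by recombinant human AChE (50 mU/mL as dispensed). Compounds were preincubated 30 min at RT before substrate/DTNB addition, with a 10 min RT reaction.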

For test [3] the target is unchanged. Description: Acetylcholinesterase (AChE) small molecule antagonists: enzyme-based qHTS assay with human liver microsomes (AID 1347399). Further: nearly all actives have a fitted effect of over 60% in size. As to conditions: Potency: qHTS inhibition; outcome: qHTS inhibition. In a few lines: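 Recombinant human AChE (50 mU/mL in the enzyme mix) and human liver microsomes (0.25 mg/mL final) were preincubated with compound and NADPH (0.25 mg/mL final) for 30 min at 37 C. Acetylthiocholine/DTNB was then added; thiocholine was read colorimetrically after 10 min at room temperature.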

For test [4] the target is unchanged. As to the kind of experiment: Acetylcholinesterase (AChE) small molecule antagonists: fluorescence cell-based qHTS assay (AID 1347398). Further: nearly all actives have a fitted effect of over 50% in size. Further: potency means the concentration at half of the fitted maximal effect. Conditions: Potency: AChE activity; outcome: AChE activity. In a few lines:
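SH-SY5Y, 2,000 cells/well, attached overnight; cmpd 30 min 37 C; acetylthiocholine/Thiolite Green cocktail 40 min RT; fluorescence Ex/Em 490/520 nm.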

The structures appear in SMILES notation. Values without a mark were called inactive. Inconclusive results are not listed. Active and inactive are the calls of the source. The call rests on the fitted dose curve.
On the % scale 0 is the no-effect control and ±100 the full control effect.

Chain of Acetylcholinesterase (Homo sapiens) (P22303 whole entry, looked up): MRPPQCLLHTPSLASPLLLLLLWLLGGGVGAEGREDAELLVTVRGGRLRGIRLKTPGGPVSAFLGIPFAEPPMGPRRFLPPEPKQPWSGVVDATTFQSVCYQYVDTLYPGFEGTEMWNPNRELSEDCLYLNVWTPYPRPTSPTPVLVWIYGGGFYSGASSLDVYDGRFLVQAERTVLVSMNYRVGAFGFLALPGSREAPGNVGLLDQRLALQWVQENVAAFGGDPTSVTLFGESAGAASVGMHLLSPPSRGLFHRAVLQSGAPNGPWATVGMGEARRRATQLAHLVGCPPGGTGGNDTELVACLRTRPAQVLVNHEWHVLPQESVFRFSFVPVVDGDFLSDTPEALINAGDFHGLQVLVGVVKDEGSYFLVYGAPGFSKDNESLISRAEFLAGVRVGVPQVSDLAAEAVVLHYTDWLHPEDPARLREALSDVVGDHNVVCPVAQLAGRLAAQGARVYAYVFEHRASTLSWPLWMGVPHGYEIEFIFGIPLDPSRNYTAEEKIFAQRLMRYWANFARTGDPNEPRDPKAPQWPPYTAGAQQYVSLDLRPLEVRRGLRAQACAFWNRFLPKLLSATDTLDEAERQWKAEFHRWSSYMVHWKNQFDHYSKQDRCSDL

For `CCOC(=O)C(Br)c1ccccc1` (configuration not stated), the Potency in test [1] was 71 µM (active). Besides, the Potency result in test [2] and in test [3] was “inactive” in each case.
As for `CC[C@H](C)[C@H](N)C(=O)O`, the Potency entry in test [1], in test [2] and in test [3] was “inactive” each time.
Regarding `CN(C)CCCSc1ccccc1NC(=O)/C=C/c1ccccc1`, the Potency result in test [1], in test [2] and in test [3] was “inactive” in each case.
Regarding `COc1cc(S(=O)(=O)O)c(C)cc1N=Nc1c(O)ccc2cc(S(=O)(=O)O)ccc12`, the Potency entry in test [1], in test [2] and in test [3] was “inactive” throughout.
With `CC1CC(=O)NN=C1c1ccc(NCC(C)(C)NCC(O)COc2cc(Cl)ccc2C#N)cc1` (configuration not stated), in test [1], the Potency is 24.5 µM (active). For the same compound, the Potency result in test [2] and in test [3] was “inactive” each time.
With `Cc1cc(CCN2CCN(c3nsc4ccccc34)CC2)cc2c1NC(=O)CC2(C)C`, the result in test [1], in test [2] and in test [3] was inactive.
As for `N[C@@H]1CONC1=O`, the Potency entry in test [1], in test [2] and in test [3] was “inactive” throughout.
For `C(/C=C/C=C/Nc1ccccc1)=Nc1ccccc1`, the Potency in test [1] was 35.6 µM (active). Besides, the Potency result in test [2] and in test [3] was “inactive” in each case.
Regarding `CC(CO)CO`, the Potency result in test [1], in test [2] and in test [3] was “inactive” in each case.
For `Cc1cc(-c2ccccc2)nnc1NCCN1CCOCC1`, the Potency result in test [1], in test [2] and in test [3] was “inactive” throughout.
Turning to `CCN(CC)CCOc1ccc(C(O)(Cc2ccc(Cl)cc2)c2ccc(C)cc2)cc1` (configuration not stated), the Potency entry in test [1], in test [2] and in test [3] was “inactive” throughout.
As for `Cc1c(-c2ccccc2)oc2c(C(=O)OCCN3CCCCC3)cccc2c1=O`, the Potency result in test [1], in test [2] and in test [3] was “inactive” throughout.
On to `O=C(/C=C/c1ccccc1)NCCO`, for which the Potency entry in test [1], in test [2] and in test [3] was “inactive” each time.
As for `COc1cccc(OC)c1`, the Potency result in test [1], in test [2] and in test [3] was “inactive” in each case.
Consider `N#CSc1ccc(N)c([N+](=O)[O-])c1`, for which the Potency result in test [1], in test [2] and in test [3] was “inactive” each time.
Consider `Cc1c(N)cccc1Cl`, for which the Potency entry in test [1], in test [2] and in test [3] was “inactive” throughout.
On to `CC(C(O)c1ccc(O)cc1)N1CCC(Cc2ccccc2)CC1` (configuration not stated), for which the Potency entry in test [1], in test [2] and in test [3] was “inactive” in each case.
For `CCCCCCCCCCCCN(CCO)CCO`, the Potency entry in test [1], in test [2] and in test [3] was “inactive” in each case.
On to `c1ccc(C(O[C@@H]2CCCN(CCc3ccc4c(c3)OCO4)C2)c2ccccc2)cc1`, for which the Potency entry in test [1], in test [2] and in test [3] was “inactive” throughout.
As for `CC(CN)CC(C)(C)CCN` (configuration not stated), the Potency entry in test [1], in test [2] and in test [3] was “inactive” throughout.
Regarding `N#CSCC(=O)O`, the Potency result in test [1], in test [2] and in test [3] was “inactive” each time.
Take `NC(=O)c1ncn([C@@H]2O[C@H](CO)[C@@H](O)[C@H]2O)c1O`: the Potency result in test [1], in test [2] and in test [3] was “inactive” throughout.
Consider `C[n+]1cc2c3c(ccc2c2ccc4cc5c(cc4c21)OCO5)OCO3`, for which the Potency in test [1] was 10.7 µM (active); in test [2], 16.9 µM (active). For the same compound, the activity change, negative = inhibition in test [3] is -3.24% [at 23.6 µM].
As for `O=C1CCc2cc(OCCCCc3nnnn3C3CCCCC3)ccc2N1`, the Potency in test [1] is 24.5 µM (active). The Potency result in test [2] and in test [3] was “inactive” each time.
Consider `COc1ccc2nc(SCc3ncc(C)c(OC)c3C)[nH]c2c1`, for which the Potency entry in test [1], in test [2] and in test [3] was “inactive” in each case.
Consider `CNC(=O)c1c(I)c(NC(C)=O)c(I)c(C(=O)O)c1I`, for which the Potency entry in test [1], in test [2] and in test [3] was “inactive” in each case.
Turning to `O=C(CCCN1CCN(c2ccc(F)cc2)CC1)NC1c2ccccc2CSc2ccccc21` (configuration not stated), the Potency result in test [1], in test [2] and in test [3] was “inactive” in each case.
For the compound `CC(C)(Cc1c[nH]c2ccccc12)NCC(O)COc1ccccc1C#N` (configuration not stated), the Potency entry in test [1], in test [2] and in test [3] was “inactive” each time.
`NC(=O)C1(N2CCCCC2)CCN(CCCN2c3ccccc3CCc3ccc(Cl)cc32)CC1`: the Potency result in test [1] and in test [4] was “inactive” in each case.
For `Cc1ccc2c(c1)CCCN2`, the Potency entry in test [1], in test [2] and in test [3] was “inactive” in each case.
For the compound `CC(O)CCCCn1c(=O)c2c(ncn2C)n(C)c1=O` (configuration not stated), the Potency result in test [1], in test [2] and in test [3] was “inactive” each time.
Turning to `C/C(=N/NC(=O)c1ccncc1)C(=O)O`, the Potency result in test [1], in test [2] and in test [3] was “inactive” in each case.
In the case of `Cc1cc(O)c(C(C)(C)C)cc1C(C)(C)C`, the Potency entry in test [1], in test [4] and in test [3] was “inactive” in each case.
In the case of `c1ccc(-c2ccc(C(c3ccccc3)n3ccnc3)cc2)cc1` (configuration not stated), the Potency entry in test [1], in test [4] and in test [3] was “inactive” in each case.
In the case of `CSC(=O)c1cccc2nnsc12`, the Potency is 35.6 µM (active) in test [1] and 39.9 µM (active) in test [4]. In test [3], the Potency entry was “inactive”.
For `COc1cc(C(C)C)c2c(c1)S(=O)(=O)N(COc1cc(=O)n3cccc(OCCN4CCCCC4)c3n1)C2=O`, the Potency is 19 µM (active) in test [1] and 6.74 µM (active) in test [4].
As to `C=CC[N+]1([C@H]2C[C@H]3[C@@H]4CC[C@H]5C[C@H](OC(C)=O)[C@@H](N6CCCCC6)C[C@]5(C)[C@H]4CC[C@]3(C)[C@H]2OC(=O)CC)CCCCC1`, the results for the Potency in test [1] and in test [4] were 27.5 µM (active) and 13.8 µM (active), respectively. Besides, the Potency result in test [3] was “inactive”.
Regarding `CCCCCCCCOC(=O)c1cc(O)c(O)c(O)c1`, the Potency entry in test [1] and in test [4] was “inactive” each time.
On to `CCCCCCCCCCCCCCCCOS(=O)(=O)O`, for which the Potency result in test [1], in test [2] and in test [3] was “inactive” in each case.
Consider `Cc1c(C)n(Cc2ccccc2)c2ccc(C(=O)OCCN(C)C)cc12`, for which the Potency entry in test [1] and in test [3] was “inactive” in each case. Also, the Potency in test [4] was 13.8 µM (active).
